HT1080-NT tox – kills 2HG-producing HT-1080-NT fibrosarcoma cells; Potency, µM (doses to about 46.1 µM), for the others: top-dose activity, negative = less viability, most hits filed as cytotoxic; 360,000 compounds, 1.6% hits; AID 686970; HT-1080-NT fibrosarcoma viability, CellTiter-Glo ATP luminescence, 48 h;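 also: NT is the 2HG producing partner of a matched IDH1 knockdown line; 0% = DMSO-treated cells and -100% = media-only wells without cells; nearly all actives have a fitted effect of over 55% in size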
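Read-out is CellTiter-Glo luminescence after 10 minutes at room temperature, following 48 hours' compound treatment of HT-1080-NT cells (750 cells/well, RPMI, 5% FBS, 37 degrees C).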
TDP1 cell noCPT – qHTS for Inhibitors of human tyrosyl-DNA phosphodiesterase 1 (TDP1): qHTS in cells in absence of CPT. DT40 Tdp1-/- hTDP1 cells, no CPT, ATP luminescence, 48 h. Potency, µM (series often up to 46.2 µM), for inactives: at the top dose activity change, negative = growth inhibition, hits mostly inhibitors. 420,000 compounds, 15% hits; also: nearly all actives have a fitted effect of over 55% in size
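No-CPT arm: Tdp1-/-;hTDP1 DT40 cells (400/well) plus compounds, incubated ≥48 hr at 37 °C. Readout CellTiter-Glo luminescence.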
HT1080 IDH1KD tx – HT-1080 IDH1 knockdown cell toxicity (counter line); Potency, µM (doses to about 46.1 µM), for inactives: top-dose activity, negative = toxicity, most hits filed as cytotoxic; HT-1080 IDH1 knockdown viability, ATP luminescence, 48 h; AID 686971; 360,000 compounds, 2% hits;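 also: 0% = DMSO wells and -100% = cell-free medium wells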
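HT-1080-IDH1KD cells (IDH1 knocked down), 750/well in RPMI with 5% FBS, treated with compound 48 h at 37 degrees C. Viability by CellTiter-Glo luminescence, normalised to DMSO and no-cell wells; concentration-response curves classed.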
KB-V1 cytotox – kills drug-selected multidrug resistant KB-V1 cells | KB-V1 MDR cells viability, CellTiter-Glo, 72 h | Potency, µM (titrated, usually from 46.1 µM), hits mostly cytotoxic | 400,000 compounds, 3.4% hits | AID 1347076; also: nearly all actives have a fitted effect of over 60% in size
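Potencies derive from concentration-effect curves fitted to normalized luminescence (CellTiter-Glo) of KB-V1 cells treated for 72 h at 37 degrees C in phenol-red-free DMEM containing 10% FBS.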
KB-3-1 cytotox – KB-3-1 parental cell cytotoxicity | KB-3-1 viability, CellTiter-Glo ATP luminescence, 72 h | Potency, µM (highest dose often 46.1 µM), hits mostly cytotoxic | 400,000 compounds, 1.4% hits; also: nearly all actives have a fitted effect of over 60% in size
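Viability of parental KB-3-1 cells, measured by CellTiter-Glo luminescence, followed a 72 h incubation at 37 °C with pinned compounds in phenol-red-free DMEM containing 10% FBS.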
TDP1 cell CPT – DT40-hTDP1 cell growth loss with CPT; chicken DT40 Tdp1-/-;hTDP1 cells + 20 nM CPT, ATP luminescence, 48 h; Potency, µM (top dose mostly 46.2 µM), inactives show top-dose activity change, negative = growth inhibition, hits mostly inhibitors; 420,000 compounds, 12% hits; also: nearly all actives have a fitted effect of over 55% in size
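Chicken DT40 Tdp1-/- cells complemented with human TDP1, 400 cells/well, exposed to compounds plus 20 nM camptothecin for at least 48 h at 37 C; viability read as ATP content by CellTiter-Glo luminescence.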
* marks the source's active call; other numbers are inactive results; i = inactive; ? = inconclusive; / = no result shown; [ ] = another dose, or the depositor's remark. Rows were chosen to be rich in hits. Some 19% of all compounds tested hit in one or more screens of this group. Calls follow the shape of the dose curve; as a rule, active = well fitted curve in the direction sought with a large enough effect; inconclusive = small, poorly fitted or top-dose-only effect, or another doubt; inactive = no such curve, though single readings can be large; an effect the other way counts as inactive or inconclusive. Unless noted, % is scaled to controls: 0 for no effect and ±100 for the full control effect; potency is read from the fitted curve at half-maximal effect.

SMILES | HT1080-NT tox | TDP1 cell noCPT | HT1080 IDH1KD tx | KB-V1 cytotox | KB-3-1 cytotox | TDP1 cell CPT
COc1cc(CN2CC(=O)N(c3ccc(C)c(Cl)c3)C2=S)cc(OC)c1OC | ? | 21µM* | -16% | ? | i | ?
CC(=O)c1ccc(N2CCN(CC(O)COC(c3ccccc3)c3ccccc3C)CC2)cc1 (centres undefined) | ? | ? | ? | i | i | 23µM*
O=C(c1cnccn1)N1CCC2(CC1)CN(c1cccc(-c3ccccc3)c1)C2 | / | ? | / | / | / | 18µM*
CCOC(=O)/C=C1\CN(Cc2ccc(OC)cc2)S(=O)(=O)c2ccc(C(F)(F)F)cc21 | / | 11µM* | / | ? | i | 13µM*
Cc1ccc(-c2noc(CCC(=O)NCCN3CCOCC3)n2)cc1 | 8% | -2% | 6% | i | i | 15%
O=C(Nc1ccc([N+](=O)[O-])cc1)OC1CCS(=O)(=O)C1 (centres undefined) | 8% | -22% | 5% | i | i | -16%
Cc1cc(C)c(S(=O)(=O)NCc2ccncc2)c(C)c1 | / | 7.3µM* | / | i | i | 7.3µM*
O=C(c1cccc(F)c1)N1CCC2(CC1)CCN(c1ccc(-c3ccccc3)cc1)CC2 | / | 1% | / | / | / | 9%
O=C(C1CC1)N1CCc2cc(S(=O)(=O)N(CCO)Cc3ccccc3)ccc21 | -17% | 23µM* | ? | ? | i | ?
COc1cccc(C(NC(C)=O)c2nc(-c3ccc4ccccc4c3)cs2)c1 (centres undefined) | ? | ? | ? | i | ? | 18µM*
COC(=O)NCC(c1ccc2c(c1)OCO2)N1CCN(c2ccccc2)CC1 (centres undefined) | 3% | -25% | 8% | i | i | ?
O=C(O)c1cccc(Nc2nc(N3CCOCC3)nc(N3CCOCC3)n2)c1 | 3% | -18% | -9% | i | i | ?
CCCCc1nc2sc3c(SCCN(C)C)ncnc3c2c2c1CCC2 | -23% | ? | 16% | ? | i | ?
Cc1cc(C)cc(C(=O)N2CCC(C(N)=O)CC2)c1 | 20% | 0% | 17% | i | i | 9%
Cn1c(=O)c(C(=O)Nc2ccccn2)c(O)c2ccccc21 | -12% | ? | -11% | 2.3µM* | 18µM* | ?
Cn1c(N)c(C(=O)/C=C/c2ccccc2)c(=O)[nH]c1=O | -17% | -4% | -21% | i | i | 13%
Cc1ccc(NC(=O)c2c(C)noc2-c2snnc2C)cc1 | -26% | ? | ? | ? | ? | ?
Cn1c(=O)c2c(nc(CN3CCN(CCO)CC3)n2Cc2ccccc2Cl)n(C)c1=O | -12% | -2% | 0% | i | i | 7%
CC1(C)N=C(N)N=C(N)N1c1cccc(CN)c1 | 2% | ? | ? | i | i | -25%
O=C(Nc1ccccc1-c1cn2c(CN3CCNCC3)csc2n1)c1cnc2ccccc2n1 | / | 5.6µM* | / | ? | i | 3.5µM*
CCCCn1nnnc1C(c1ccccc1)N1CCN(CC)CC1 (centres undefined) | 12% | -11% | 10% | ? | i | -22%
COc1cc(/C=C/C(=O)OCC(=O)NCc2ccccc2OC)ccc1O | -24% | -11% | -46% | i | i | ?
CCC(=O)Nc1nc2ccc3sc(C)nc3c2s1 | -22% | 23µM* | ? | ? | ? | 18µM*
CC(=O)Nc1ccc(C(=O)Nc2ccc(-c3nc4ccccc4[nH]3)cc2)cc1 | / | / | / | ? | i | /
CCOC(=O)C1(CC2CCCCO2)CCN(S(=O)(=O)c2ccsc2)CC1 (centres undefined) | -1% | -2% | 3% | i | i | -13%
SMILES | HT1080-NT tox | TDP1 cell noCPT | HT1080 IDH1KD tx | KB-V1 cytotox | KB-3-1 cytotox | TDP1 cell CPT
COc1ccc(/C=C2\C(=O)NC(=S)N2C(=O)c2ccc(F)cc2)cc1 | -11% | 18µM* | 9% | i | i | 23µM*
Cc1ccc(NC(=O)Cn2c(=O)n(CCC(=O)N3CCc4ccccc4C3)c(=O)c3ccccc32)cc1 | / | 16µM* | / | i | i | 18µM*
O=C(c1ccco1)N1CCN(Cc2cn[nH]c2-c2cccc3ccccc23)CC1 | 6% | 23µM* | 5% | ? | i | ?
O=C1CCCC2=C1C1(CCCC1)N=C(Nc1nc3ccccc3n1Cc1ccccc1)N2 | / | / | / | i | i | /
C=CCNC(=O)C(=O)NCC(c1ccc2c(c1)OCO2)N1CCOCC1 (centres undefined) | 6% | 18% | 25% | i | i | -1%
Cc1cc2nc(-c3cccc(NC(=O)COc4ccc(Cl)c(C)c4)c3)oc2cc1C | / | -16% | / | ? | i | -28%
C#CCNC(=O)C[C@@H]1C[C@@]2(C(=O)OCC)CCC=C2N(Cc2cccc3ccccc23)C1=O | -2% | 16µM* | 5% | ? | i | ?
O=C(CNC(=O)c1ccccc1)N/N=C/c1ccc([N+](=O)[O-])s1 | -9% | ? | -4% | ? | ? | ?
c1ccc2c(c1)nnn2-c1ncnc2sccc12 | 0% | -23% | 0% | ? | i | 4%
CN[C@@H](CO)C(=O)NC[C@H]1O[C@@H](n2cnc3c(N)ncnc32)[C@H](O)[C@@H]1O | 21% | 1% | 4% | i | i | 0%

High-throughput results from PubChem.
